This note sets out measurements from PubChem BioAssay (NCI).

The panel holds about 83,000 compounds, 20% with a hit somewhere; the sample as a whole holds those more often.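 Note: values are percent growth. 100 is the growth of untreated cells, values between 100 and 0 indicate rising inhibition; between -100 and 0 indicates cell death.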 Unmarked numbers belong to inactive results. Activity calls are given as the source filed them. Rule for the calls: active = growth percent below 10; inactive = the rest.

Among the test systems are NCI-H23 lung; NCI-H226 lung; NCI-H322M lung; HOP-62 NSCLC; NCI-H460 lung; HOP-92 NSCLC; NCI-H522 lung; A549/ATCC NSCLC; 786-0 renal; COLO 205 colon; DU-145 prostate; K-562 leukemia; MALME-3M melanoma; MDA-MB-231 breast; RXF 393 renal; SF-268 CNS; SF-295 CNS; SF-539 CNS; UACC-257 melanoma; M14 melanoma.
Assay in all cases: NCI-60 one-dose screen, 48 h (100 = growth as untreated, 0 = no growth, -100 = all killed)
Details in all cases: 10 µM unless noted

As for `CN(C)CCCC1(c2ccc(F)cc2)OCc2cc(-c3ccc(C(F)(F)F)nc3)ccc21` (stereo not given), the growth in the experiment on NCI-H23 lung was 80.6%; in the experiment with NCI-H226 lung, 90.6%; in the experiment with NCI-H322M lung, 84.7%; with HOP-62 NSCLC, 83.3%; in the experiment on NCI-H460 lung, 72.9%; in the experiment on HOP-92 NSCLC, 51.1%. Also, the growth in the experiment with NCI-H522 lung was 74.7%; in the experiment with A549/ATCC NSCLC, 71.4%; in the experiment on 786-0 renal, 72.7%; with COLO 205 colon it was 60.7%; in the experiment on DU-145 prostate, 83.6%; in the experiment on K-562 leukemia, 13.5%. The growth is 34.9% in the experiment on MALME-3M melanoma; 72.6% in the experiment on MDA-MB-231 breast; 45.1% with RXF 393 renal; 73.7% in the experiment with SF-268 CNS; 81.2% in the experiment with SF-295 CNS; 80.8% in the experiment with SF-539 CNS. The growth was -31.8% (active) in the experiment on UACC-257 melanoma and 13.8% in the experiment on M14 melanoma.
`COc1cnc2c(c1)C(=O)c1c-2n(CCCNCCN2CCOCC2)c(=O)c2cc([N+](=O)[O-])ccc12`: the growth was -21.7% (active) in the experiment on NCI-H23 lung; -52.7% (active) with NCI-H226 lung; 6.04% (active) with NCI-H322M lung; -0.313% (active) with HOP-62 NSCLC; -55.2% (active) in the experiment on NCI-H460 lung; -4.05% (active) in the experiment with HOP-92 NSCLC. The growth was -19.9% (active) with NCI-H522 lung; -72.1% (active) in the experiment with A549/ATCC NSCLC; -53.6% (active) with 786-0 renal; -2.78% (active) in the experiment on COLO 205 colon; 2.63% (active) with DU-145 prostate; 0.36% (active) with K-562 leukemia. Besides, the growth with MALME-3M melanoma is -11.7% (active); in the experiment on MDA-MB-231 breast, 2.48% (active); with RXF 393 renal it was -32.3% (active); in the experiment on SF-268 CNS it was 12.3%; in the experiment on SF-295 CNS it was 1.52% (active); with SF-539 CNS, -1.79% (active). Moreover, the growth in the experiment on UACC-257 melanoma was 5.34% (active); with M14 melanoma, 6.27% (active).
In the case of `O=P(O)(c1ccccc1)c1ccccc1I`, the growth in the experiment with NCI-H23 lung was 96.4%; in the experiment with NCI-H226 lung, 90%; in the experiment on NCI-H322M lung it was 94.1%; in the experiment with HOP-62 NSCLC, 94.8%; in the experiment with NCI-H460 lung it was 97.2%; with HOP-92 NSCLC it was 83.9%. The growth in the experiment on NCI-H522 lung was 80.7%; in the experiment on A549/ATCC NSCLC it was 71.2%; with 786-0 renal it was 109%; in the experiment with COLO 205 colon it was 107%; in the experiment with DU-145 prostate, 109%; in the experiment on K-562 leukemia it was 93.8%. For the same compound, the growth is 87.5% in the experiment on MALME-3M melanoma; 97.1% in the experiment on MDA-MB-231 breast; 102% in the experiment with RXF 393 renal; 99.8% in the experiment with SF-268 CNS; 93.7% with SF-295 CNS; 101% with SF-539 CNS. Further, the growth in the experiment with UACC-257 melanoma is 76.5%; in the experiment on M14 melanoma, 90.1%.
With `C[C@H]1OC(=O)/C=C/[C@@H](O)[C@@H](O)CCCCCCCC[C@@H]1O`, the growth in the experiment on NCI-H23 lung was 95.1%; in the experiment with NCI-H226 lung, 89.3%; in the experiment on NCI-H322M lung, 96.2%; in the experiment with HOP-62 NSCLC it was 82.9%; in the experiment with NCI-H460 lung it was 102%; in the experiment on HOP-92 NSCLC it was 82.8%. Further, the growth was 79.5% with NCI-H522 lung; 73.6% in the experiment with A549/ATCC NSCLC; 97.5% in the experiment with 786-0 renal; 95.1% in the experiment with COLO 205 colon; 107% in the experiment with DU-145 prostate; 91.6% in the experiment with K-562 leukemia. For the same compound, the growth in the experiment with MALME-3M melanoma was 98.1%; in the experiment with MDA-MB-231 breast, 109%; with RXF 393 renal it was 107%; in the experiment on SF-268 CNS, 102%; in the experiment with SF-295 CNS, 98.9%; in the experiment with SF-539 CNS, 97.7%. Further, the figures for the growth with UACC-257 melanoma and in the experiment on M14 melanoma were 82.5% and 96.3%, respectively.
Consider `Cn1c2c(Cl)c(Cl)ccc2c2c(C#N)c[nH]c(=O)c21`, for which the growth in the experiment on NCI-H23 lung was 91%; with NCI-H226 lung it was 94.5%; with NCI-H322M lung, 129%; in the experiment with HOP-62 NSCLC it was 94.1%; in the experiment on NCI-H460 lung, 96.2%; with HOP-92 NSCLC, 78.6%. Moreover, the growth with NCI-H522 lung was 95.5%; in the experiment on A549/ATCC NSCLC it was 93.3%; in the experiment on 786-0 renal, 97.4%; in the experiment on COLO 205 colon, 115%; with DU-145 prostate it was 109%; with K-562 leukemia, 106%. For the same compound, the growth in the experiment on MALME-3M melanoma was 140%; in the experiment with MDA-MB-231 breast, 98.5%; in the experiment on RXF 393 renal, 97.2%; with SF-268 CNS, 99%; with SF-295 CNS, 97.8%; with SF-539 CNS it was 84.6%. The growth in the experiment with UACC-257 melanoma is 98.1%; with M14 melanoma, 105%.
Consider `Cc1ccc2c(c1)c1nc3cc(C)c(C)cc3nc1n2CCN(C)C`, for which the growth in the experiment on NCI-H23 lung is 13.5%; with NCI-H226 lung, 7.71% (active); in the experiment on NCI-H322M lung, 16.3%; in the experiment with HOP-62 NSCLC it was 23.8%; with NCI-H460 lung, 9.12% (active); in the experiment on HOP-92 NSCLC, 32.1%. Also, the growth in the experiment on NCI-H522 lung is 31.2%; in the experiment on A549/ATCC NSCLC it was 12.2%; with 786-0 renal, 26.5%; with COLO 205 colon it was -5.24% (active); with DU-145 prostate it was 20.5%; in the experiment on K-562 leukemia it was 8.09% (active). In addition, the growth with MALME-3M melanoma is -8.13% (active); with MDA-MB-231 breast, 19.3%; in the experiment on RXF 393 renal, 16.2%; in the experiment with SF-268 CNS, 30.3%; in the experiment on SF-295 CNS, 5.24% (active); in the experiment with SF-539 CNS it was 11.4%. Also, the growth with UACC-257 melanoma was 13.1%; with M14 melanoma, 13.3%.
`COC(=O)CNc1nc(N(C)O)nc(N(C)O)n1`: the growth is 48.7% in the experiment with NCI-H23 lung; 61.3% with NCI-H226 lung; 54.6% with NCI-H322M lung; 34.2% in the experiment on HOP-62 NSCLC; 17.7% in the experiment on NCI-H460 lung; 35.2% in the experiment on HOP-92 NSCLC. The growth with NCI-H522 lung is 53.2%; with A549/ATCC NSCLC it was 46.5%; with 786-0 renal it was 25.9%; in the experiment with COLO 205 colon it was 12.7%; in the experiment on DU-145 prostate it was 34.7%; in the experiment with K-562 leukemia, 35%. Besides, the growth is 97.6% in the experiment on MALME-3M melanoma; 43% in the experiment with MDA-MB-231 breast; 47.2% in the experiment with RXF 393 renal; 34.3% with SF-268 CNS; 45.2% with SF-295 CNS; 47.5% in the experiment with SF-539 CNS. Further, the growth was 76.9% in the experiment with UACC-257 melanoma and 46% with M14 melanoma.
